# Hits are enriched below; roughly 2.1% of the tested compounds scored in any of these assays.
# D2 PAM-1 – positive allosteric modulators of human D2 dopamine receptor; potentiation, % at 10 µM; 340,000 tested, 0.34% active; HEK293 T-REx D2, calcium flux, EC20 dopamine potentiation; AID 485347; P14416;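 active = potentiation over 3 SD above the plate norm, cut at about 30% in these data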; also: 0% is about no effect
# Target sequence (P14416 whole entry, looked up): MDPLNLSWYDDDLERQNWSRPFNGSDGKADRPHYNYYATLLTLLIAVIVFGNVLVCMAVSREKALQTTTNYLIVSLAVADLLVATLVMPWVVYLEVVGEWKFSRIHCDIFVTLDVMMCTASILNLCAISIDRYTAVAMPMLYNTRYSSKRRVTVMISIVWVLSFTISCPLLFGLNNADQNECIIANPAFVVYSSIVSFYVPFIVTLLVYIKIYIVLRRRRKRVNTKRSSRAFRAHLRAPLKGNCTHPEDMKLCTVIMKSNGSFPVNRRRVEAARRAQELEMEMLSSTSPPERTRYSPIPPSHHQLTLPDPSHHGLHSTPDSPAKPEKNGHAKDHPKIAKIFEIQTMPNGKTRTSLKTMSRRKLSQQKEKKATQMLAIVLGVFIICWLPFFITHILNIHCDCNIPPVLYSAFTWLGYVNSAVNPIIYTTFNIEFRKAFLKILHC
#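 Calcium flux readout, no-wash dye, 1 read/s. Inducible HEK293 Trex D2 line, overnight 30 C. Compound alone 180 s (agonist flags), then EC20 dopamine, another 180 s to score potentiation.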
# D2 ag-1 – human D2 receptor agonism in beta-arrestin assay | DiscoveRx PathHunter D2 beta-arrestin, luminescence, 90 min; 100% = 57 uM dopamine signal | activation, % (concentration not given with the values) | 360,000 tested, 0.084% active; in the data active = activation above about 40%; inconclusive = between about 15% and that limit
#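 DiscoveRx PathHunter D2 beta-arrestin cells (2,100/well) attached overnight, then compound-stimulated 90 min at 37 C in HBSS/10 mM HEPES/0.1% Tween-20 buffer; beta-galactosidase complementation read by luminescence after 1 h at ambient temperature. Dopamine 57 uM final (EC100) as control.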
# D2 antagonist – D2 dopamine receptor (human) antagonism; P14416; HEK293 TREx D2 cells, calcium flux, dopamine EC80; inhibition, % at 10 µM; 340,000 tested, 2% active; in the data active = inhibition above about 30%; inactive = below that, where a call was filed; also: 0% is about no effect
#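 Compounds are added to dye-loaded, induced HEK293 T-REx cells coupled to calcium release via D2; after a 3 min kinetic read an EC80 dopamine stimulus is given and fluorescence is recorded for 3 more min.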
# D2 ag-2 – D2 dopamine receptor (human) agonism; P14416; HEK293 T-REx D2 cells, calcium flux agonist mode; activation, % at 2 µM; 340,000 tested, 0.53% active; AID 485358;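 active = activation over 3 SD above normal in the single-dose calcium agonist read, cut at about 30% in these data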; also: 0% is about no effect
#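 Calcium-flux readout, 1 cycle/sec over 180 s following compound pin transfer, in inducible HEK293 Trex D2 cells (force-coupled); dopamine controls included. Positive calcium responses during this window marked compounds as potential agonists.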
# D2 PAM-2 – potentiates the human D2 dopamine receptor allosterically. P14416. DiscoveRx D2 beta-arrestin cells, luminescence, 90 min; 100% = 57 uM dopamine signal. potentiation, % (concentration not given with the values). 360,000 tested, 0.23% active. AID 624464; in the data active = potentiation above about 50%; inconclusive = mostly about 30% to 49%
#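 D2 cells co-treated with compound plus 50 nM dopamine (EC20) for 90 min at 37 deg C to detect potentiation. Beta-arrestin recruitment was read as enzyme-fragment luminescence after 1 h at ambient temperature. Full response was set by 57 uM dopamine.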
# LDHA inh – blocks human lactate dehydrogenase A | 480,000 tested, 0.15% active | P00338 | purified LDHA, NADH/diaphorase-resazurin fluorescence; active compounds read low | AID 1347041 | activity change, % (values are at about 110 or 230 µM); in the data active = activity change below about -30%; inconclusive = mostly about -25% to -30%;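 also: plate controls were DMSO wells for no effect and wells without enzyme for full effect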
#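 Enzyme activity of human lactate dehydrogenase 5 (2 nM; 0.06 mM NADH, 0.2 mM pyruvate, 5 min, RT) is measured via a resazurin/diaphorase fluorescence readout of residual NADH.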
# An asterisk follows results filed as active; ? = inconclusive; . = not tested or not shown.
SMILES,D2 PAM-1,D2 ag-1,D2 antagonist,D2 ag-2,D2 PAM-2,LDHA inh
Cc1ccc(N/N=C/C(Br)=C/c2ccccc2)cc1Cl,.,.,.,.,.,2.2
CCN(CC)CCOC(=O)c1ccc(NC(=O)CCCN2C(=O)/C(=C\c3cccs3)SC2=S)cc1,-27.0,-3.8,67.7*,1.0,-55.9,-6.3
O=S(=O)(c1ccsc1)N1CC=C(c2ccccc2)CC1,-11.6,10.3,34.7*,36.4*,-4.7,-4.9
Cc1ncc(-c2ccc(C)c(S(=O)(=O)Nc3ccc(Cl)cc3F)c2)o1,.,.,.,.,.,-4.1
Cc1nc(NC(=O)c2cc(-n3cnnc3)ccc2Cl)ccc1Br,12.8,-1.7,30.4*,0.9,3.3,-6.9
Clc1ccc(COc2ccc(CNC3CC3)cc2)cc1,.,.,.,.,.,4.4
CC(=O)c1coc2ccc(OCCN3CCCCC3)cc12,-23.5,-0.2,41.8*,0.4,-21.6,2.3
Cc1ccccc1NC(=O)CC1SCCNC1=O (stereo not drawn),4.1,-1.9,45.0*,-0.9,-4.3,-4.7
Cc1ccc(/C(N)=N/OC(=O)c2ccco2)cc1,-6.9,4.5,-1.7,0.8,55.7*,1.3
COc1ccc(-n2nc([N+](=O)[O-])c(=NCCc3ccc(Cl)cc3)n2O)cc1,14.8,13.7,-1.0,0.1,87.3*,0.7
CCN(CC)c1ccc(C=C2C(=O)OC3(CCCCC3)OC2=O)cc1,-0.5,-0.5,-14.3,0.3,-4.1,-2.5
CCCOc1ccc(CNC(=O)c2ccc3c(c2)N(CC)CCS3)cc1,-15.4,-3.0,50.2*,1.2,-9.7,-4.2
CC(=O)Nc1cccc(C(=O)/C=C/c2ccc(N(C)C)cc2)c1,-2.8,6.1,35.0*,85.9*,?,0.9
CSc1ccc(/C=C2\N=C(c3ccc(C)cc3)OC2=O)cc1,.,.,.,.,.,0.4
CCN1C(=O)C2C(c3cccc(F)c3)NC(CC)(C(=O)OC)C2C1=O (stereo not drawn),2.5,-1.6,-11.2,1.3,-6.8,-3.1
Cc1cccc2c(C(=O)O)cc(-c3ccc(Cl)s3)nc12,.,.,.,.,.,3.1
Cn1c(CN2CCCCC2)nc2cc(NS(=O)(=O)c3ccc(F)cc3)ccc21,-19.3,-6.2,74.4*,-0.3,-2.9,-5.5
CCCC(=O)N1N=C(c2cccc(NS(C)(=O)=O)c2)CC1c1cccc(F)c1 (stereo not drawn),.,.,.,.,.,11.5
N#C/C(C(=O)NCc1ccco1)=C1/SC=C(c2ccccc2)N1c1ccccc1,7.4,-1.0,10.0,1.4,4.8,-3.0
Cc1cc(=O)[nH]c(SCC(=O)Nc2ccc3c(c2)CCC3)c1C#N,6.0,5.0,35.7*,0.3,1.0,-16.0
CCOc1cc(/C=N/NC(=O)c2cccnc2)ccc1O,3.6,-7.6,31.4*,0.1,2.7,-0.4
O=c1[nH]c(Nc2ccc3c(c2)OCCO3)nnc1Cc1ccccc1,2.5,-2.5,48.6*,-0.1,-13.7,-6.4
COC(=O)c1cc(CNC(=O)c2ccc(S(=O)(=O)N(C)c3ccccc3)cc2)ccc1OC,-25.1,-0.8,74.1*,0.3,-11.2,-10.0
CSc1ccc(/C=C/C(=O)c2ccc(Cl)c(Cl)c2Cl)cc1,.,.,.,.,.,6.9
Cc1ccc(/C=N/Nc2ccc(Cl)c(C(=O)O)c2)s1,8.6,5.1,-7.2,-0.6,51.3*,-1.5
SMILES,D2 PAM-1,D2 ag-1,D2 antagonist,D2 ag-2,D2 PAM-2,LDHA inh
CSc1ccc(C#N)cc1NC(=O)c1ccccc1C,-16.8,3.5,50.9*,0.9,-3.1,-6.1
Brc1cccc(N=Cc2c3ccccc3cc3ccccc23)c1,.,.,.,.,.,7.4
CCCCNC(=O)COc1c(Cl)cc(Cl)c2ccc(C)nc12,.,.,.,.,.,21.6
Cc1cc(C)c(S(=O)(=O)c2ccccc2)c(OC(=O)c2c(F)cccc2F)n1,-5.3,-1.4,-24.7,0.4,-9.7,-49.9*
COc1ccc(N2CCN(C(=O)c3ccc(NS(=O)(=O)c4cccc(F)c4)cc3)CC2)cc1,34.2*,0.1,3.4,-0.2,3.2,3.3
O=C(c1ccsc1)N1CCCC(N2CCN(c3cccc(Cl)c3)CC2)C1 (stereo not drawn),-0.2,-0.8,-15.9,7.1,-26.4,-1.7
O=C(NCc1ccc2c(c1)CCO2)Nc1cccc(C(F)(F)F)c1,-8.4,-2.0,39.8*,0.0,-14.0,-4.4
CCn1nc(C(=O)Nc2nc(-c3ccc(NC(C)=O)cc3)cs2)c2ccccc2c1=O,.,.,.,.,.,-30.9*
Cc1cccc(NCc2ccc(N(C)C)cc2)n1,32.7*,0.8,-16.4,-0.5,-6.2,-2.0
O=C(NCC1CCCO1)C(=Cc1cccc([N+](=O)[O-])c1)C(=O)NCC1CCCO1 (stereo not drawn),8.0,3.2,1.4,0.6,-3.1,-2.2
CCOC(=O)c1ccc(-n2cccc2/C=C2\NC(=O)N(CC(=O)Nc3ccccc3C)C2=O)cc1,.,.,.,.,.,-6.8
CC(=O)N(c1ccc(N(C(C)=O)S(=O)(=O)c2ccccc2)cc1)S(=O)(=O)c1ccccc1,-33.5,2.6,-2.4,2.0,0.9,-65.7*
COc1cc(NC(=O)C2CCC(=O)N2S(=O)(=O)c2ccc(C)cc2)cc(OC)c1 (stereo not drawn),-12.6,3.1,5.5,-0.4,-9.6,-7.0
COc1ccc(C(CNc2ccc(S(=O)(=O)N3CCN(C)CC3)cc2[N+](=O)[O-])N(C)C)cc1 (stereo not drawn),-15.1,-3.0,5.4,0.8,-1.6,-4.5
CCn1c(=O)c(C(=O)NNC(=O)c2ccccc2F)c(O)c2ccccc21,-9.1,3.2,21.2,47.6*,-4.9,5.9
CCN(c1ccccc1)S(=O)(=O)c1cccc(C(=O)NC2CC2)c1,.,.,.,.,.,4.8
Cc1[nH]c2ccccc2c1C(c1ccc(Cl)c(Cl)c1)c1c(C)[nH]c2ccccc12,.,.,.,.,.,1.6
Cc1ccccc1OCc1nc2ccccc2c(=O)n1/N=C/c1cn[nH]c1-c1ccccc1,-2.2,-2.4,56.7*,0.2,8.4,3.4
Cc1cc(C)c(C(=O)C(C)OC(=O)c2ccc(CO)cc2)cc1C (stereo not drawn),.,.,.,.,.,9.4
Cc1cccc([N+](=O)[O-])c1NC(=O)COC(=O)c1nc2nccc(C)n2n1,5.4,0.3,52.4*,-1.0,0.2,-1.0
CC1=C(C(N)=O)C(c2cccnc2)n2nc(SCc3ccccc3F)nc2N1 (stereo not drawn),.,.,.,.,.,6.2
Cc1ccc(N=C2NN=C(c3c[nH]c(C(=O)N4CCCC4)c3)CS2)cc1C,.,.,.,.,.,-6.2
CCCCNCCCN1CCOCC1,.,.,.,.,.,0.0
N#CC(C#N)=Cc1cc(-c2ccccc2)n(-c2ccccc2)c1-c1ccccc1,.,.,.,.,.,-5.3
